Most compounds without a hit are left out; they make up all but 14% or so of the library.
Shiga inhibitor = inhibitors of Shiga toxin in Vero cells; Vero cells, Shiga toxin protein synthesis inhibition reporter; inhibition, % at 38.7 µM; AID 2315; actives 9.2% (n = 290,000); in the data active means inhibition mostly above about 28%, no sharp cut-off; inactive means mostly below about 43%
Giardia FBPA inh = blocks Giardia fructose-bisphosphate aldolase activity; A8B2U2; purified Giardia FBPA; Potency, µM (top dose mostly 59.6 µM), usual class: inhibitors; actives 0.71% (n = 290,000); AID 2451; further: nearly all actives have a fitted effect of over 55% in size
Target sequence (A8B2U2 whole entry, looked up): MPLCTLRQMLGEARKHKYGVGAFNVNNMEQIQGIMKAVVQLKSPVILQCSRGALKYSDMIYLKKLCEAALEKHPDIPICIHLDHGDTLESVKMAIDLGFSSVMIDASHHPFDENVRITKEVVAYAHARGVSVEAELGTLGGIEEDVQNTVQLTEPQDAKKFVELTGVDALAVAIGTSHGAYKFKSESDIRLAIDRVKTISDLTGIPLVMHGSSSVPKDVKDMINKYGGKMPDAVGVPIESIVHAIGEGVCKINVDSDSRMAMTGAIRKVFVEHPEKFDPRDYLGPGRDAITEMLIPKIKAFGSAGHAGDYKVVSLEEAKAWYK
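Giardia FBPA (40 nM reagent) was preincubated 10 min at RT with compound (up to 57.5 uM final), then substrate plus GAPDH/TPI/NAD/arsenate coupling system with diaphorase/resazurin was added; resorufin fluorescence (525/598 nm) was read after 20 min.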
LmPK inh = inhibitors of Leishmania mexicana pyruvate kinase; Q27686; purified LmPK, Kinase-Glo ATP luminescence, 1 h; Potency, µM (titrated, usually from 57.5 µM), most hits filed as inhibitors; actives 0.37% (n = 290,000)
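Kinase-Glo luminescence read after 1 h RT reaction of 0.1 nM LmPK with 0.5 mM PEP and 0.1 mM ADP. Activity scaled between uninhibited and enzyme-free controls.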
CHX counter = counter-screen for Shiga toxin inhibitors: cycloheximide protein synthesis inhibition. AID 2314. cell reporter, cycloheximide protein synthesis inhibition counterscreen. actives 12% (n = 300,000). max response, %; in the data active means max response mostly above about 13%, no sharp cut-off; inactive means mostly below about 14%; further: read at 38.3 µM for the half of the compounds with a filed dose
NS1 inh = influenza NS1 inhibition. Potency, µM (titrated, usually from 46.1 µM). actives 0.4% (n = 270,000). AID 2326; calls by dose curve; further: actives are rising curves; nearly all actives have a fitted effect of over 50% in size
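In this qHTS, NS1 from influenza A is expressed in budding yeast, where it slows growth. Cells are switched from glucose to 2% galactose medium (pH 6.0, -URA), treated with compound, and growth recovery is read at OD600.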
Each line names hits and unclear results; the compound was inactive in the other large screens; ! = a repeat was not active. Unless noted, the call rests on the fitted dose curve; in most records, active means well fitted curve in the direction sought with a large enough effect; inconclusive means small, poorly fitted or top-dose-only effect, or another doubt; inactive means no such curve, though single readings can be large; an effect the other way counts as inactive or inconclusive.

COc1ccc(CC(=O)Nc2ccccc2C(=O)N2CCCC2)cc1	none
CN(C)C(=S)Nc1nc2ccccc2s1	Shiga inhibitor 104, Giardia FBPA inh inconclusive, CHX counter 38
C=Cc1cc2c(s1)c1cnn(Cc3ccccc3F)c(=O)c1n2C	none (no result: Giardia FBPA inh, LmPK inh, NS1 inh)
O=C(C[n+]1cc(-c2ccc(F)cc2)n2c1CCC2)c1cccs1	Shiga inhibitor 88.7, CHX counter 18.3
COc1ccc(CC[N@+]2(C)COc3cc4oc(=O)cc(C)c4cc3C2)cc1OC	none (no result: Shiga inhibitor, Giardia FBPA inh, LmPK inh, CHX counter)
Cc1nnc(SCC(=O)N2c3ccccc3CC2C)s1 (stereo unspecified)	none
CC(=O)Nc1ccc(S(=O)(=O)N2CCC(NC(=O)C(Cc3ccc(C)cc3)NC(C)=O)CC2)cc1 (stereo unspecified)	none
Cc1cc(NC(=O)c2coc(=O)c(Br)c2)ccc1C(C)C	Shiga inhibitor 108.3, CHX counter 95.4
N#C/C(=C\C1CC=CCC1)c1nc2ccccc2[nH]1 (stereo unspecified)	CHX counter 27
COC(=O)Cc1c(C)c2ccc(OCC(=O)N3CCC(C)CC3)c(C)c2oc1=O	none (no result: Giardia FBPA inh)
O=C1C(=O)c2c(C(=O)c3ccccc3)coc2-c2ccccc21	Giardia FBPA inh 3.2µM
CC(C)(CO)CNC(=O)CCc1nnc(Cc2ccc(-c3ccccc3)cc2)o1	none
COc1cccc(C(=O)/C=C/Nc2ccc(S(=O)(=O)Nc3cnc4ccccc4n3)cc2)c1	Shiga inhibitor 98, CHX counter 69
O=C(Cc1ccsc1)NCC(=O)Nc1ccc(F)c(F)c1	none (no result: Giardia FBPA inh)
O=C(OCc1ccc(Cl)c(Cl)c1)c1cccnc1Cl	CHX counter 23
O=C(NCc1ccco1)c1ccc2c(c1)N(Cc1ccc(Cl)cc1)CCS2	Shiga inhibitor 45, CHX counter 8.3
O=C(Nc1ccc(OC(F)(F)F)cc1)C1=NCCN1	Shiga inhibitor 38, CHX counter 40
O=c1cnc2cnc(OCc3ccccc3)nc2n1Cc1ccc(F)cc1	none (no result: Shiga inhibitor, LmPK inh, CHX counter, NS1 inh)
CN(C)/C=C(\C#N)c1nc2ccccc2[nH]1	none
Cc1nc(NC(=O)c2cc3c(s2)CCCCC3)sc1C(=O)N(C)C	Shiga inhibitor 102, CHX counter 21
O=C(NC1CCOCC1)C1CCC(=O)N(CCc2ccc(Cl)cc2)C1 (stereo unspecified)	none
Cc1ccnc(NC(=O)CCCc2ccccc2)c1	Shiga inhibitor 74, CHX counter 58
O=C(Nc1ccccc1)Nc1nc(-c2ccc(F)c(F)c2)cs1	none
NC1=NC([S][Hg][c]2ccc(N)cc2)c2ncn([C@@H]3O[C@H](CO)[C@@H](O)[C@@H]3O)c2N1 (stereo partly specified)	none (no result: Shiga inhibitor, Giardia FBPA inh, LmPK inh, CHX counter)
CCc1ccc(NC(=O)CN(c2ccc(OC)cc2)S(=O)(=O)c2c(C)nn(C)c2C)cc1	none (no result: Giardia FBPA inh)
CC/C(=N\NC(=O)c1ccccc1)c1c(O)n(C2CCCCC2)c(=O)[nH]c1=O	Shiga inhibitor 51, CHX counter 34
Cc1ccc(C(=O)Nc2ccc(S(=O)(=O)Nc3cnc4ccccc4n3)cc2)cc1	CHX counter 20
COc1ccc(C)cc1NC(=O)CCS(=O)(=O)c1ccc2c(c1)oc(=O)n2C	none (no result: Giardia FBPA inh)
COc1ccc(/C=C2\CCc3ccccc3C2=O)cc1CN1CCOCC1	Shiga inhibitor 93.7, CHX counter 30.1
O=C(NCCN1CCCC(O)C1)c1cc(COc2ccc(F)cc2Cl)on1 (stereo unspecified)	none
CN(C(=O)c1ccccn1)c1nnc(-c2cccnc2)s1	CHX counter 53.9
CCS(=O)(=O)Nc1cccc(C2=NN(S(C)(=O)=O)C(c3cccs3)C2)c1 (stereo unspecified)	none (no result: Giardia FBPA inh)
C/C(=N\Nc1nc(N)cc(Cl)n1)c1cccc(N)c1	Shiga inhibitor 38.5, Giardia FBPA inh inconclusive, CHX counter 51.6
COc1ccc(NC(=S)NC(=O)Cc2ccccc2)c(OC)c1	none (no result: Shiga inhibitor)
Cc1cc(C(=O)N/N=C2\CCCC(C)C2)n[nH]1 (stereo unspecified)	CHX counter 55
Cc1ccsc1C(=O)N1CCCC(N2CCN(c3cccc(Cl)c3)CC2)C1 (stereo unspecified)	none (no result: Giardia FBPA inh)
O=C(CCl)Nc1ccc(N2CCCCCC2)cc1	CHX counter 20.1
CCOC(=O)c1cccc(N/C=C/C(=O)c2ccc(OC)c(OC)c2)c1	Shiga inhibitor 98.5, CHX counter 26.5
CCOc1ccc(N2C(=O)CC(C(C)c3ccccc3)C2=O)cc1 (stereo unspecified)	none (no result: Shiga inhibitor)
Cn1nc(-c2ccccc2)c(CO)c1Oc1ccc(F)cc1	CHX counter 18 (no result: NS1 inh)
CCOC(=O)N1CCN(C(=O)c2cc(COc3ccc(OC)cc3Cl)on2)CC1	Shiga inhibitor 105.2, CHX counter 69.5
CC(=O)Nc1cccc(/C(C)=N/NC(=O)c2ccc(CN3CCOCC3)cc2)c1	none (no result: NS1 inh)
O=C1/C(=C/c2cccnc2)CCc2c1[nH]c1ccccc21	Shiga inhibitor 67.9, CHX counter 47.7
COc1cccc(Cn2c(=O)c(-c3cc(F)cc(F)c3)nc3cnc(N4CCNCC4)nc32)c1	none (no result: Shiga inhibitor, LmPK inh, CHX counter, NS1 inh)
c1ccc2nc(C3=NCCN3)ccc2c1	none (no result: Shiga inhibitor, LmPK inh, CHX counter)
COc1ccc(-c2cc(C(=O)NC3CCCCC3)no2)cc1OC	none
COc1cccc(NC(=O)c2oc3ccccc3c2NC(C)=O)c1	Shiga inhibitor 47.1, CHX counter 36.8
CSc1ccccc1OCc1cc(C(=O)N2CCC(c3ccncc3)CC2)no1	CHX counter 18.7 (no result: Giardia FBPA inh)
Cc1ccsc1C(=O)NCCc1c[nH]c2ccccc12	Shiga inhibitor 73, CHX counter 36 (no result: Giardia FBPA inh)
O=c1[nH]c2ccsc2c(=O)n1CCO	none
CCOC(=O)CSc1nc2ccccc2c(=O)n1CCN1CCOCC1	none
Cc1cc(O)cc(O)c1C(=O)OC1(C)C(=O)C=C2C=C(/C=C/C(=O)O)OC=C2C1=O (stereo unspecified)	none (no result: Shiga inhibitor, LmPK inh, CHX counter, NS1 inh)
Nc1ccc2nc(-c3ccccn3)[nH]c2c1	Shiga inhibitor 53, LmPK inh 20µM, CHX counter 29
FC(F)(F)c1cccc(N2Cc3ccccc3C2)c1	Shiga inhibitor 37, CHX counter 20
COCC(=O)Nc1nc(-c2ccccc2)ns1	CHX counter 34.7
COc1ccc(/C=C2\COc3ccccc3C2=O)c(OC)c1	Shiga inhibitor 71.1, CHX counter 43.3
O=C1Nc2ccccc2/C1=C\C(=O)c1ccccc1	none
CSCCC(NC(=O)c1ccc([N+](=O)[O-])cc1Cl)C(=O)OCC(=O)NCCCc1ccccc1 (stereo unspecified)	none
Oc1oc(-c2ccco2)nc1C=Nc1cccc(Cl)c1	none
CC(C)c1ccc(OCc2ccc(C(=O)N3CCCC3)o2)cc1	Shiga inhibitor 155, CHX counter 111
Cc1cc(C)cc(N(CC(=O)NC(C)C)C(=O)CCC(=O)Nc2ccccn2)c1	none
N#C/C(=C(\O)c1ccco1)c1ccccn1	Shiga inhibitor 70.1, CHX counter 31.2
COc1ccc(CC(=S)NCCc2ccccc2)cc1	CHX counter 14.3 (no result: Shiga inhibitor)
Cc1cc(=O)n2nc(N3CCCC3C(=O)Nc3ccc(C(C)C)cc3)sc2n1 (stereo unspecified)	none
CCOc1ccc(C(=O)Cc2ccc3oc(C(=O)O)cc3c2)c(O)c1	Giardia FBPA inh inconclusive
Cc1ccc(C(=O)Nc2cccc(C(=O)N/N=C/c3ccc(F)cc3)c2)cc1	Shiga inhibitor 58.4, CHX counter 26.9
CN1C(=O)S/C(=C\c2ccccc2OCc2ccc(C(=O)O)cc2)C1=O	none (no result: NS1 inh)
CC[C@@H]1/C=C(\C)C[C@H](C)C[C@H](OC)[C@H]2O[C@@](O)(C(=O)C(=O)N3CCCC[C@H]3C(=O)O[C@H](/C(C)=C/[C@@H]3CC[C@@H](O)[C@H](OC)C3)[C@H](C)[C@@H](O)CC1=O)[C@H](C)C[C@@H]2OC	none (no result: LmPK inh, NS1 inh)
O=S(=O)(/N=C/c1c(O)ccc2ccccc12)c1ccccc1	Giardia FBPA inh inconclusive, CHX counter 11.1
CN1CCN(C(=O)c2cn(-c3ccccc3)nc2-c2cccs2)CC1	none
COc1ccc(/C=N/NC(=O)c2ccc3c(c2)OCO3)c(C(=O)O)c1OC	CHX counter 11
CCOc1ccc(S(=O)(=O)NC2CCCC2)cc1	none (no result: Giardia FBPA inh)
CCCc1ccc(OCc2ccc(C(=O)N3CCN(c4ccccn4)CC3)o2)c(OC)c1	CHX counter 36

From PubChem BioAssay
